Bioassay records deposited in PubChem BioAssay by National Center for Advancing Translational Sciences (NCATS).
Pf growth 48h = P. falciparum growth inhibition at 48 hours (one generation) | Potency, µM (doses to about 28.7 µM), most hits filed as inhibitors | P. falciparum luciferase growth in erythrocytes, 48 h | AID 504832 | actives 5.9% (n = 310,000)
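Read-out is firefly luciferase luminescence from an integrated reporter in P. falciparum, so falling signal marks reduced parasite growth. Infected erythrocytes were at 2% hematocrit and 0.1% parasitemia (final) in Albumax-supplemented RPMI 1640.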
NS1 inh = influenza NS1 inhibition; Potency, µM (series often up to 46.1 µM); actives 0.4% (n = 270,000); calls by dose curve; note: actives are rising curves; nearly all actives have a fitted effect of over 50% in size
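A cell-based growth assay was used: compounds that relieve NS1-induced slow growth of budding yeast raise OD600. Assay medium was yeast nitrogen base with ammonium sulphate and -URA supplement, pH 6.0, with 2% galactose.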
Shiga toxin inh = Shiga toxin inhibition; AID 2315; actives 9.2% (n = 290,000); inhibition, % at 38.7 µM; Vero cells, Shiga toxin protein synthesis inhibition reporter; in the data active = inhibition mostly above about 28%, no sharp cut-off; inactive = mostly below about 43%
CHX counter = counter-screen for Shiga toxin inhibitors: cycloheximide protein synthesis inhibition; actives 12% (n = 300,000); cell reporter, cycloheximide protein synthesis inhibition counterscreen; max response, %; AID 2314; in the data active = max response mostly above about 13%, no sharp cut-off; inactive = mostly below about 14%; note: read at 38.3 µM for the half of the compounds with a filed dose
Pf growth 96h = inhibits malaria parasite growth, 96 h; P. falciparum luciferase reporter growth, 96 h; actives 6.9% (n = 320,000); AID 504834; Potency, µM (doses to about 28.7 µM), hits mostly inhibitors
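Plates of compound plus infected erythrocytes (2% hematocrit, 0.05% parasitemia final) incubate 96 hours, 37 C, 5% CO2. Detection reagent added; reduced luminescence from the parasites' luciferase reporter flags inhibition.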
Numbers stand for hits; 0 = inactive; ? = inconclusive; - = no result given; [ ] = remark or other dose. Compounds with a hit are over-represented: about 21% of the library has one in this group of screens. Unless noted, calls come from the whole dose curve; as a rule, active = well fitted inhibition curve with a large enough effect; inconclusive = small, poorly fitted or top-dose-only effect, or another doubt; inactive = no such curve, though single readings can be large or run the other way.

SMILES	Pf growth 48h	NS1 inh	Shiga toxin inh	CHX counter	Pf growth 96h
O=C(CCC(=O)N(CC(=O)NC1CCCC1)c1cccc(F)c1)Nc1nccs1	0	0	0	0	0
Cn1c(SCc2ccccn2)nnc1-c1ccncc1	0	0	0	0	-
Cn1c(=O)n(C)c2cc(NC(=O)c3cc4ccccc4o3)ccc21	0	0	89	33	?
Cc1ccccc1-n1nnnc1SCc1csc(-c2ccccc2)n1	-	0	0	0	9.28µM
CN(C)/C=C1/Sc2ccccc2C1=O	0	0	0	31.9	-
CCCOC(=O)c1ccc(NC(=O)C2CCCO2)cc1 (configuration not stated)	0	0	66	39	0
COc1ccc(NC2=C(c3ccc(OC)cc3)C(=O)c3ccccc32)cc1	0.657µM	0	0	0	?
CCOC(=O)N1CCc2c(sc(NC(=O)C3COc4ccccc4O3)c2C(N)=O)C1 (configuration not stated)	?	0	0	0	9.3µM
CCCn1c(/N=C/c2c[nH]c3ccccc23)nc2ccccc21	0	0	0	42	0
O=C(NCc1ccccc1)C(c1ccccc1)N(C(=O)c1csnn1)C1CCCC1 (configuration not stated)	0	0	0	0	?
CN(C)c1ccc(NC(=O)CC(NCc2ccccn2)C(=O)O)cc1 (configuration not stated)	0	0	0	0	0
COc1ccc(/C(O)=C/C(=O)C(=O)Nc2c(C)n(C)n(-c3ccccc3)c2=O)cc1	0	0	0	0	7.4µM
NNC(=O)c1oc2nc(-c3ccc(Cl)cc3)cc(-c3ccccc3)c2c1N	4.1µM	0	0	0	2.6µM
Cc1cc(SCc2ccc(Br)cc2)nc(=O)[nH]1	0	0	0	40	0
Cc1ccc(S(=O)(=O)NC2CC(C)(C)N(O)C(C)(C)C2)cc1	0	-	-	-	?
CCOc1ncccc1C(=O)NCc1ccccc1Cl	0	-	0	0	0
Brc1ccccc1-c1nnc(SCc2nc3ccccc3s2)o1	0	0	101	53	0
COc1ccc(-c2ccnc(SCC(=O)N3CCN(c4ccccc4)CC3)n2)cc1	0	0	0	0	0
Cc1ccc(CC(=O)O/N=C(\N)Cc2ccc([N+](=O)[O-])cc2)cc1	0	0	0	0	0
FC(F)(F)c1nnc(-c2ccccc2)nc1Sc1ccccc1	?	0	0	0	13.1µM
COC(=O)c1ccccc1OCCCN(C)C	0	0	0	0	0
Cc1ccc(CNC(=O)CSc2nc3n[nH]c(C)c3c(=N)n2-c2cccc(C)c2)cc1	-	0	0	0	9.3µM
COc1ccc(C)cc1NC(=O)C(c1ccccc1)N1CCN(CC(=O)NC2CC2)CC1 (configuration not stated)	2.3µM	-	-	-	2.1µM
CCCCNC(=S)N/N=C/c1ccc(C)s1	-	0	60.6	50.4	1.65µM
COc1ccccc1NC(=O)CSc1nc2[nH]ncc2c(=O)[nH]1	0	-	-	-	0
SMILES	Pf growth 48h	NS1 inh	Shiga toxin inh	CHX counter	Pf growth 96h
Cc1ccc(CNS(=O)(=O)c2ccc([N+](=O)[O-])cc2)cc1	0	0	-	0	0
COc1ccc(N2CCN(Cc3cc(=O)oc4cc(-c5ccccc5)c(O)cc34)CC2)cc1	1.9µM	0	0	0	2.9µM
Cc1cc(C(=O)CCC(=O)N(C)CC(=O)Nc2c(Cl)cccc2Cl)c(C)s1	0	-	-	-	0
COc1ccc2nc(SCC(=O)N3CCCCCC3)c(C#N)cc2c1	?	0	87	15	0
CS(=O)(=O)c1cccc(C(=O)NC(c2ccccc2)c2ccccc2)c1	0	0	0	0	0[5.75 µM]
Cc1csc(C(C)N(C)C(=O)CCc2nnc(CCc3ccccc3)o2)n1 (configuration not stated)	0	0	0	0	?
CC1=C(C(=O)Nc2cccc(C(=O)NC3CCCC(C)C3C)c2)SCCO1 (configuration not stated)	0	0	0	0	?
N/C(=N\OC(=O)Nc1ccc(Cl)cc1)c1ncc(C(F)(F)F)cc1Cl	-	0	0	0	0
COc1cc(C=O)ccc1OCCOc1ccccc1[N+](=O)[O-]	0	0	85	28	0
CCC1CSC(Nc2ccc(C(=O)/C=C/c3ccc(OC)c(OC)c3)cc2)=N1 (configuration not stated)	?	0	28	0	?
CCOC(=O)N1CCN(C(=O)c2c[nH]c3ccc(S(=O)(=O)N(C)c4cccc(C)c4)cc3c2=O)CC1	0	0	0	0	0
CC(Oc1ccc(Cl)cc1Cl)C(=O)NNC(=O)c1cccnc1 (configuration not stated)	0	0	0	0	0
C=CCc1ccccc1OCC(=O)NNC(=S)NCc1ccccc1	0	?	0	0	10.4µM
Cn1cc(CN2CCC(Oc3ccc(C(=O)N4CCCC4)cc3)CC2)cn1	0	0	0	0	0
O=C(OCc1nc2ccccc2s1)c1cnccn1	0	0	93	32	0
O=C1NCN(c2ccccc2)C12CCN(CCCOc1ccc(F)cc1)CC2	17µM	-	-	-	0
CSCc1c(C(=O)N2CCCc3ccccc32)oc2ccccc12	11.7µM	-	-	-	0
CCCNC(=O)CCCCn1c(=S)[nH]c2c([nH]c3ccc(OC)cc32)c1=O	0	-	0	0	0
Cc1c(C(=O)Nc2nnc(C(F)(F)F)s2)oc2ccccc12	0	0	0	0	0
Cc1ccc2nc(NC(=O)C3CC(=O)N(Cc4ccco4)C3)sc2c1 (configuration not stated)	?	-	0	19	0
CCOc1ccc(NS(=O)(=O)c2ccc(C(=O)N3CCCCC3)cc2)cc1	?	0	0	0	0
CCc1ccc(CN2CCN(S(=O)(=O)Cc3ccccc3)CC2)cc1	0	0	0	0	3.3µM
Cc1ccc(OCC(=O)Nc2ccc(S(=O)(=O)N3CCOCC3)cc2)c(C)c1	?	0	0	0	0
Cn1c(=NC(=O)COc2ccccc2)sc2cccc(F)c21	0	0	0	0	0
CN(Cc1ccccc1)S(=O)(=O)c1ccc2c(c1)NC(=O)CC(=O)N2	0	0	0	0	10.4µM
SMILES	Pf growth 48h	NS1 inh	Shiga toxin inh	CHX counter	Pf growth 96h
O=C(CCN1C(=O)/C(=C\c2ccccc2)SC1=S)N1CCOCC1	12µM	0	0	0	0
O=C(CN1CCCCC1)NCC(=O)Nc1ccc(F)c(F)c1F	0	-	-	-	0
Nc1ccccc1C(=O)OCC(=O)Nc1ccc(Br)cc1F	0	0	0	21	0
NC(=O)C1CCN(c2nc3c(S(=O)(=O)c4ccccc4)nnn3c3ccccc23)CC1	?	0	0	0	0
O=C(CSc1nc2nn(-c3ccccc3)c(=O)c-2c2n1CCCCC2)NCCCc1ccccc1	9.28µM	-	0	0	?
CC[C@H](C)[C@H](NC(=O)[C@H](CC(C)C)NC(=O)[C@H](CO)NC(=O)[C@H](CCC(=O)O)NC(=O)[C@H](CC(C)C)NC(=O)[C@H](Cc1ccc(O)cc1)NC(=O)[C@H](CCCCN)NC(=O)[C@H](CCCCN)NC(=O)[C@H](C)NC(=O)[C@H](CO)NC(=O)[C@H](CC(C)C)NC(=O)[C@H](CCC(N)=O)NC(=O)CNC(=O)[C@H](CC(C)C)NC(=O)[C@H](CC(C)C)NC(=O)[C@H](CCCNC(=N)N)NC(=O)[C@H](CO)NC(=O)[C@H](Cc1ccccc1)NC(=O)[C@H](CC(=O)O)NC(=O)[C@H](CO)NC(=O)[C@@H](NC(=O)[C@H](Cc1ccccc1)NC(=O)[C@@H](NC(=O)CNC(=O)[C@H](CC(=O)O)NC(=O)[C@H](C)NC(=O)[C@@H](N)Cc1cnc[nH]1)C(C)C)[C@@H](C)O)C(N)=O	-	-	0	0	-
Cc1ccc(C)c(OCc2cc(C(=O)N3CC[C@H](O)C3)no2)c1	0	0	92.1	34.4	0
CC1CN(Cc2cc(=O)oc3cc(O)c(Cl)cc23)CC(C)O1 (configuration not stated)	0	0	0	0	0
CCOC(=O)c1cc(-c2csc(N/N=C/c3ccccc3Cl)n2)on1	?	0	0	0	2.62µM
N#CCCCSc1nnc(CSc2nc3ccccc3s2)n1-c1ccccc1	?	0	0	0	-
